Compounds with a hit are over-represented: about 2.9% of the library has one in this group of screens.
ADAM10 inh = ADAM10 inhibition, QFRET primary screen; O14672; recombinant ADAM10, EDANS/DABCYL FRET peptide cleavage, 3 h; inhibition, % at 7 µM; 0.62% of 370,000 active;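 active means inhibition above a per-campaign cutoff equal to the mean of compounds falling between control-based bounds plus 3 SD, cut at about 20% in these data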
ADAM17 inh = inhibitors of human ADAM17; recombinant ADAM17, EDANS/DABCYL FRET peptide cleavage; inhibition, % at 6.95 µM; 0.83% of 370,000 active; AID 720648;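 active means inhibition above the mean of compounds lying between control limits plus 3 SD, set per campaign, cut at about 8.5% in these data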
Target sequence (P78536 215-824 limits assumed): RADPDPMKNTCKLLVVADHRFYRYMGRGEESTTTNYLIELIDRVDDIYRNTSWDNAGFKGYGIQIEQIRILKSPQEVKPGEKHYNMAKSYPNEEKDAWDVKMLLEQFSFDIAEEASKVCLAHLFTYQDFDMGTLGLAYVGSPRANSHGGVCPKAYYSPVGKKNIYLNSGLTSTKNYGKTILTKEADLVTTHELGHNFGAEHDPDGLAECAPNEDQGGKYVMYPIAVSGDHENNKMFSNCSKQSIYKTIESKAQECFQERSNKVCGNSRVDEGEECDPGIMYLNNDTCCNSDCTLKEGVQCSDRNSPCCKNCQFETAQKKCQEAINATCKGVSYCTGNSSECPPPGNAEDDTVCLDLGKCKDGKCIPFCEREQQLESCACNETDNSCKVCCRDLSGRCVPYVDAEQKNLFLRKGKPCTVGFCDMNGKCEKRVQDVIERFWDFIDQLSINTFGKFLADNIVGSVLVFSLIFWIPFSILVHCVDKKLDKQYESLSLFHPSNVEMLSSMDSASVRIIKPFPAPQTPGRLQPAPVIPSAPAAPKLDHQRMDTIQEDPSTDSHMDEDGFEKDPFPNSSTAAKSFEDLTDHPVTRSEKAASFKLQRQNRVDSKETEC
PLC-gamma1 inh = blocks human PLC-gamma1 enzyme activity; P19174; purified PLC-gamma1, fluorogenic substrate, fluorescence; inhibition, % at 12.2 µM; 0.84% of 370,000 active; in the data active means inhibition above about 9.5%
PLC-beta3 inh = blocks human PLC-beta3 enzyme activity; Q01970; Purified PLC-beta3, fluorogenic substrate, fluorescence; inhibition, % at 12.2 µM; 0.18% of 370,000 active; AID 720704; in the data active means inhibition above about 11%
KLK7 zymogen act = activates the human kallikrein-7 zymogen | P49862 | purified proKLK7, EDANS-DABCYL substrate fluorescence; 100% is mature enzyme control, 0% vehicle | activation, % at 7 µM | 0.9% of 370,000 active | AID 652039;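 active means activation above the mean of all tested compounds plus 3 SD, computed per campaign excluding outliers beyond control limits, cut at about 13% in these data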
ADAM10 ctr = ADAM10 inhibition, counter-screen for ADAM17 exosite hits; inhibition, % at 6.95 µM; recombinant ADAM10, EDANS/DABCYL FRET peptide cleavage, 3 h; AID 743256; 47% of 2,900 active; shares compounds with ADAM17 inh;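 active means mean inhibition over the triplicate runs exceeds the activity threshold set in the earlier primary screen, cut at about 20% in these data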
ADAM17 confirm = human ADAM17 inhibition, confirmation | shares compounds with ADAM17 inh | recombinant ADAM17, EDANS/DABCYL QFRET peptide cleavage | inhibition, % at 6.95 µM | 65% of 2,900 active | AID 743257;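 active means mean inhibition across replicates above the hit cutoff set in the primary screen, cut at about 8.5% in these data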
Numbers stand for hits; . = inactive; / = no result given; ! = not active in a repeat.

SMILES	ADAM10 inh	ADAM17 inh	PLC-gamma1 inh	PLC-beta3 inh	KLK7 zymogen act	ADAM10 ctr	ADAM17 confirm
CC1(C)CC(=O)C2=C(C1)OC1=C(C(=O)CC(C)(C)C1)C2c1ccccc1Cl	.	.	.	.	.	/	/
CCN(CC)CCN1C(=O)C(=O)/C(=C(/O)c2ccncc2)C1c1ccccc1F (stereo not drawn)	.	.	.	.	.	/	/
COCCCNC(=O)C[C@H]1C[C@@]2(C(=O)OC)C(=C[C@H](C(C)C)O[C@@H]2C2CC2)N(Cc2ccc3c(c2)OCO3)C1=O	.	.	.	.	.	/	/
CCCNC(=O)C1(C)CCCN(C(=O)c2ccc(C)c(F)c2)C1 (stereo not drawn)	.	.	.	.	.	/	/
COc1cc2c(cc1N)-c1ccc(N)cc1C2	.	.	.	.	.	/	/
CCOc1ccc(CCN2C(=S)N([C@@H](Cc3ccc(O)cc3)CN3CCC[C@@H]3CN3C(=S)NC[C@@H]3Cc3ccccc3)C[C@@H]2Cc2ccc(O)cc2)cc1	.	12	.	.	.	.	8.8
O=C(c1cc(-c2ccccc2)nn1-c1ccccc1)N1CCN(S(=O)(=O)c2ccc(F)cc2)CC1	.	.	.	.	.	/	/
COc1ccc(-n2nnnc2SCC(=O)c2cccc(OC)c2)cc1	.	10	.	.	.	.	.
Nc1ncnc2c1ncn2[C@@H]1O[C@H](CNCc2ccc(-c3cc(C(F)(F)F)ccc3Cl)o2)[C@@H](O)[C@H]1O	.	10	.	.	.	.	.
O=C1NC(Cc2ccccc2)c2nc3ccc(F)cc3c(=O)n2-c2cc(Cl)ccc21 (stereo not drawn)	.	13	.	.	.	.	.
COc1ccc(CCC(=O)NNC(=O)c2cc(Cl)ccc2OC)cc1	.	8.8	.	.	.	.	.
C=CCOc1cccn2c(N(C)C(=O)c3ccncc3)c(CC)nc12	.	.	.	.	.	/	/
CCOC(=O)/C=C1\NC(C)(C)Cc2cc(OC)c(OC)cc21	.	.	.	.	.	/	/
CC(C)(C)OC(=O)NCCCCCNC(=O)c1nc[nH]c1C(=O)NCC(=O)OCc1ccccc1	.	.	.	.	.	/	/
C=CCC[C@H](Cc1ccc(F)cc1)C(=O)OC[C@@H](NC(=O)[C@@H](CC=C)CC(=O)N(CCO)Cc1ccccc1)C(C)(C)C	.	12.4	.	.	.	38.4	19.4
C[C@H]1[C@H](NC(=O)c2ccc(C(F)(F)F)cc2)CC[C@@]23CCCN2C(=O)CCC[C@@H]13	.	.	.	.	/	/	/
CN(c1ccccc1)S(=O)(=O)c1cccc(NC(=O)COC(=O)C2CCCCC2)c1	.	8.8	.	.	.	32	14
CC1CCC(NC(=O)c2cnccn2)CC1 (stereo not drawn)	.	12	.	.	.	.	.
Cc1cc(Oc2ccccc2)nc(N)n1	.	.	.	.	.	/	/
Cc1ccccc1-c1nc(S(=O)(=O)c2ccc(Br)cc2)c(NCc2cccnc2)o1	.	9.9	.	.	.	.	25.2
Cc1ccc(NC(=O)CCS(=O)(=O)c2ccc3c(c2)NC(=O)C(C)S3)cc1Cl (stereo not drawn)	.	.	.	.	.	/	/
Cc1cc(C)cc(N(CC(=O)NC2CCC(C)CC2)S(=O)(=O)c2ccc(C)c(C)c2)c1 (stereo not drawn)	.	.	.	.	.	/	/
COc1ccc(CN(CCN2CCOCC2)C(=O)c2cccc(F)c2)cc1OC	.	.	.	.	.	/	/
Cc1ccc2[nH]c3c(c2c1)CCCC3=O	.	.	.	.	.	/	/
Cc1[nH]n(-c2ncc(-c3ccccc3)s2)c(=O)c1C(c1ccc(Br)cc1)C(C#N)C#N (stereo not drawn)	.	8.7	.	.	.	.	12
SMILES	ADAM10 inh	ADAM17 inh	PLC-gamma1 inh	PLC-beta3 inh	KLK7 zymogen act	ADAM10 ctr	ADAM17 confirm
COc1ccc(C(=O)N(Cc2sccc2C)C2CCS(=O)(=O)C2)cc1 (stereo not drawn)	.	9.1	.	.	.	.	.
CCNC(=O)O/N=C(\C)c1sc(-c2ccc(Cl)cc2)nc1C	.	9.8	.	.	.	.	.
Cc1ccc(NC(=O)COC(=O)c2cccc(OC(F)F)c2)cc1S(=O)(=O)N1CCCCC1	.	9.1	.	.	.	45	25
CCC(C(=O)Nc1cccc(S(=O)(=O)N(C)c2ccccc2)c1)c1ccccc1 (stereo not drawn)	.	9.3	.	.	.	.	8.7
Cc1ccc(S(=O)(=O)N2C(N)=C(C(=O)NCc3ccc(Br)cc3)C(c3ccc(Cl)cc3)C2C(=O)c2ccccc2)cc1 (stereo not drawn)	.	.	.	.	/	/	/
Cc1ccc(S(=O)(=O)N2[C@@H](c3cccc(Cl)c3)C(C(=O)O)=CC[C@H]2c2ccc(C(C)C)cc2)cc1	.	9.0	.	.	.	26	14
CC(C)Nc1nc(NC(C)C)nc(Nn2cnnc2)n1	.	.	.	.	.	/	/
O=C(CN1CCOCC1)Nc1ccccc1F	.	9.1	.	.	.	.	.
CC(=O)C1=CCC(c2ccc(Cl)cc2)N(S(=O)(=O)c2ccc(C)cc2)C1 (stereo not drawn)	.	12!	.	.	.	.	.
CCN(CC)CCN1C(=O)c2ccccc2NC1c1ccc(N(C)C)cc1 (stereo not drawn)	.	.	.	.	.	/	/
COc1ccc(C(=O)c2c[nH]c3ccccc23)cc1	.	11	.	.	.	.	.
Cc1ccc(NC(=O)CN(C)C(=O)C(c2ccccc2)c2ccccc2)cc1	.	.	.	.	.	/	/
C=C(C)Cn1c2ccc(NC(=S)NCc3ccccc3F)cc2c(=O)n1C	.	.	.	.	.	/	/
CCCCNC(=O)C[C@@H]1C(=O)N2CCCC3=C2[C@@]1(C(=O)OC)CCCC3	.	.	.	.	.	/	/
CSCCC(c1nc2ccccc2[nH]1)n1c(-c2cc(C(F)(F)F)cc(C(F)(F)F)c2)nc2ccccc21 (stereo not drawn)	.	.	.	.	.	/	/
COc1ccc(N=C2SC(CC(=O)Nc3ccc(F)cc3)C(=O)N2Cc2ccco2)cc1 (stereo not drawn)	.	12	.	.	.	.	13
Cc1cccc(CSCCNC(=O)c2ccc(N(C)S(=O)(=O)c3ccccc3)cc2)c1	.	11	.	.	.	23	12
CC(=O)c1cccc(NC(=O)C(OC(=O)c2cccc(S(=O)(=O)N(C)c3ccccc3)c2)c2ccccc2)c1 (stereo not drawn)	.	9.1	.	.	.	24	12
COc1ccc2ccccc2c1/C=N/NC(=O)c1nnn(-c2nonc2N)c1CN(C)C	.	.	.	.	.	/	/
CCN=C1NC(CCc2ccccc2)C(C(=O)OC)=C(C)N1Cc1ccc(C(F)(F)F)cc1 (stereo not drawn)	.	.	.	.	.	/	/
Cc1ccc(C(C)C)c(OCC(=O)NNC(=O)CC2OC(=O)c3ccccc32)c1 (stereo not drawn)	.	.	.	.	.	/	/
CCOC(=O)[C@@]12CCC3=C1N(CCC3)C(=O)[C@H](CC(=O)NCCc1ccccc1OC)C2	.	.	.	.	.	/	/
Cc1cccc(C)c1NC(=O)C1c2ccccc2OCC(=O)N1Cc1ccco1 (stereo not drawn)	.	.	.	.	.	/	/

Screens from PubChem BioAssay.
